Assay results from the supplement of paper PMC10849652.
The full data set covers some 8,800 targets. This sample favours those with a hit. About 0.5% of all pairs of compound and target were hits. Unmarked numbers belong to inactive results.

Compound: CN1CCN(c2nc(C3=C(c4c[nH]c5ccccc45)C(=O)NC3=O)c3ccccc3n2)CC1 [sotrastaurin]
Assay: log2 fold change, soluble protein after heating vs DMSO (PISA); higher = thermal stabilisation; K562 lysate, 10 uM; active = over 0.2 and 3.5 SD of the protein, either way, in both replicates (recomputed)
Outline: (§1)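 Values give the log-two fold change in thermal stability against solvent controls, from duplicates. Crude K562 extract at 1 mg/mL protein, made by dounce homogenisation in PBS pH 7.4 with 1 mM MgCl2, was treated with 10 μM compound for 30 min. After 3 min heating across 48°C-58°C, aliquots were pooled, adjusted to 0.5% NP-40 at 4°C and centrifuged at 21,000xg for 90 min. The supernatant was measured by TMTpro 16plex LC-MS/MS with channel sums equalised.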

Sequence of UniProt Q6P3W2 (Q6P3W2 whole entry, looked up): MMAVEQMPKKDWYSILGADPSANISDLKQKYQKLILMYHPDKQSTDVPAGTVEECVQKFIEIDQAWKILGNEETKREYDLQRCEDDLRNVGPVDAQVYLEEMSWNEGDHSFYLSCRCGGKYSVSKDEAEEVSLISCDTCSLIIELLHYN
Sequence of UniProt P39880 (P39880 whole entry, looked up): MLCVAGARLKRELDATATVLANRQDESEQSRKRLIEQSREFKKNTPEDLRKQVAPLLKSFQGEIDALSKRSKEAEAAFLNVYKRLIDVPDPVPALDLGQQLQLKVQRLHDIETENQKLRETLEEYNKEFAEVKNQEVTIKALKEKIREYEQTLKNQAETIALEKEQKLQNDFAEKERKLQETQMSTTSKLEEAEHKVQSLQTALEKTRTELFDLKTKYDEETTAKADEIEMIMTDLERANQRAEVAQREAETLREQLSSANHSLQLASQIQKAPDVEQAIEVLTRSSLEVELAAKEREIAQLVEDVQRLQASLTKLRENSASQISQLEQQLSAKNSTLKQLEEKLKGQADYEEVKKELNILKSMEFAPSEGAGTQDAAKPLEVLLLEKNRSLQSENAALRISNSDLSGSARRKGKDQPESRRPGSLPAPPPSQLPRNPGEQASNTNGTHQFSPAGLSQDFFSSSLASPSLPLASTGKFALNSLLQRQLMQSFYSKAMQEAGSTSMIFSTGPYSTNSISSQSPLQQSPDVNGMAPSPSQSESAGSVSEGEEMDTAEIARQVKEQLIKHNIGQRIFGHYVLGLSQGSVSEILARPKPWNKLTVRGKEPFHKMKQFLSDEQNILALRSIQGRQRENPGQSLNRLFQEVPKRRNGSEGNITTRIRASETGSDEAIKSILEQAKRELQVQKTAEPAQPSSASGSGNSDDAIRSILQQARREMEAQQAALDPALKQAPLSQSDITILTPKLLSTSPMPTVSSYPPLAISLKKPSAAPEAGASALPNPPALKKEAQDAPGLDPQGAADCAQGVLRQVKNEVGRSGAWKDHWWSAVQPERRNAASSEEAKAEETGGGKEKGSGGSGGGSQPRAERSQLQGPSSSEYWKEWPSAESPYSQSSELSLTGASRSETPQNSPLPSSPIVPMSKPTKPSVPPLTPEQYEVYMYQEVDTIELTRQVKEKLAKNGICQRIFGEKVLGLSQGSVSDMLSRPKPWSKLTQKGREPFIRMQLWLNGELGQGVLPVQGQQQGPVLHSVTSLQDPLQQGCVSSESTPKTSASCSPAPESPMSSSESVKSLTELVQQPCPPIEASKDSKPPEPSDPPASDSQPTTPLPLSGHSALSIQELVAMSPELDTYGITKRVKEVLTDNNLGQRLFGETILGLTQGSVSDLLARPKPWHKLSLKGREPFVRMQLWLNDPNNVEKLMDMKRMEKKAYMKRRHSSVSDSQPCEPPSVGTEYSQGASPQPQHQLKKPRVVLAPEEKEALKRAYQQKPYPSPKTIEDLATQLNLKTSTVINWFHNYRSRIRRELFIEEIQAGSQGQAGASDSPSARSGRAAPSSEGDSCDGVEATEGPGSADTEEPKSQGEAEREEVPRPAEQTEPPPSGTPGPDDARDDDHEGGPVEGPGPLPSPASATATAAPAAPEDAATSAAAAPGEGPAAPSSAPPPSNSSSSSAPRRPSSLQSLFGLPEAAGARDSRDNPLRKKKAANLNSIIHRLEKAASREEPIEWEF
Sequence of UniProt P61024 (P61024 whole entry, looked up): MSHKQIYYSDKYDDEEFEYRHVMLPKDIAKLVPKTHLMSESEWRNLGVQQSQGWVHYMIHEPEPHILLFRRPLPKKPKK
Sequence of UniProt O75208 (O75208 whole entry, looked up): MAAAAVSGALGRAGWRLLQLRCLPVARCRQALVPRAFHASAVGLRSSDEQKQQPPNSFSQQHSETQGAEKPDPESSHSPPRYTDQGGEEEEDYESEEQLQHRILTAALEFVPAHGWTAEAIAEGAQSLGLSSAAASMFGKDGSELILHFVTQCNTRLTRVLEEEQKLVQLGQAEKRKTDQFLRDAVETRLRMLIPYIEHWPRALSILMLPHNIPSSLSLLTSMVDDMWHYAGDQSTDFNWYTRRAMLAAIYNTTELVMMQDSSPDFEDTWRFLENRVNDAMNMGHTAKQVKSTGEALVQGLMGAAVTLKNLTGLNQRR
Sequence of UniProt Q92796 (Q92796 whole entry, looked up): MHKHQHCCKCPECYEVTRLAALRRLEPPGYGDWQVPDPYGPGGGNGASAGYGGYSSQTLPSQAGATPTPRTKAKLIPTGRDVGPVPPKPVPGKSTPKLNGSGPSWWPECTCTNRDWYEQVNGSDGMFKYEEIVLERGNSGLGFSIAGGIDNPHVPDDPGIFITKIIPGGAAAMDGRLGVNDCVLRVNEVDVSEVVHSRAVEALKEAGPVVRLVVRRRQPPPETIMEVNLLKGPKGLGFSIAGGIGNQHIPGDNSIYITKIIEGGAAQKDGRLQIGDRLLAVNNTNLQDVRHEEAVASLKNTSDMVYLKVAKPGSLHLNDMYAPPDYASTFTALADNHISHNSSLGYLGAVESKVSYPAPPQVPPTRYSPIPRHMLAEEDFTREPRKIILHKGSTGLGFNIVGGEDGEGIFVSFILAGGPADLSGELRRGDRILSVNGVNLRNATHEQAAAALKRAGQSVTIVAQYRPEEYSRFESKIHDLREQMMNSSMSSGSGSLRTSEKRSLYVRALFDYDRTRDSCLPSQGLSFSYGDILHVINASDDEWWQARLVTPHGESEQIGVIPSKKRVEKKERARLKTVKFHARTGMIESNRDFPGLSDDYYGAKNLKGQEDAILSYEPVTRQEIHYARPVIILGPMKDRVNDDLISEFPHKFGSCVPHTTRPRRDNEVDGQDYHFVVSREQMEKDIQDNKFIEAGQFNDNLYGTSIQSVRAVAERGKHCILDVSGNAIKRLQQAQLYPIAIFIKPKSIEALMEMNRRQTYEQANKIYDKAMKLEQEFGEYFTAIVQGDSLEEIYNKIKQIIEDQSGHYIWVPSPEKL
Sequence of UniProt P48729 (P48729 whole entry, looked up): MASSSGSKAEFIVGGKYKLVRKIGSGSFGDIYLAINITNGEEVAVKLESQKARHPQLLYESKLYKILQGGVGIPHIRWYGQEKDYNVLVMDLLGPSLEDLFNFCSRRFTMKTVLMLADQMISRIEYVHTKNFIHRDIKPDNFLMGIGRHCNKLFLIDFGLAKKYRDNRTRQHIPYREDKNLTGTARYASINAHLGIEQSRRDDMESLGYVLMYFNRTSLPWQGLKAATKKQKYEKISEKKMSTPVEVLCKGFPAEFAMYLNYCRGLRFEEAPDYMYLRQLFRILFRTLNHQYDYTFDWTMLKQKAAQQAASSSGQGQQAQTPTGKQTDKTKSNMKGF
Sequence of UniProt Q8NI60 (Q8NI60 whole entry, looked up): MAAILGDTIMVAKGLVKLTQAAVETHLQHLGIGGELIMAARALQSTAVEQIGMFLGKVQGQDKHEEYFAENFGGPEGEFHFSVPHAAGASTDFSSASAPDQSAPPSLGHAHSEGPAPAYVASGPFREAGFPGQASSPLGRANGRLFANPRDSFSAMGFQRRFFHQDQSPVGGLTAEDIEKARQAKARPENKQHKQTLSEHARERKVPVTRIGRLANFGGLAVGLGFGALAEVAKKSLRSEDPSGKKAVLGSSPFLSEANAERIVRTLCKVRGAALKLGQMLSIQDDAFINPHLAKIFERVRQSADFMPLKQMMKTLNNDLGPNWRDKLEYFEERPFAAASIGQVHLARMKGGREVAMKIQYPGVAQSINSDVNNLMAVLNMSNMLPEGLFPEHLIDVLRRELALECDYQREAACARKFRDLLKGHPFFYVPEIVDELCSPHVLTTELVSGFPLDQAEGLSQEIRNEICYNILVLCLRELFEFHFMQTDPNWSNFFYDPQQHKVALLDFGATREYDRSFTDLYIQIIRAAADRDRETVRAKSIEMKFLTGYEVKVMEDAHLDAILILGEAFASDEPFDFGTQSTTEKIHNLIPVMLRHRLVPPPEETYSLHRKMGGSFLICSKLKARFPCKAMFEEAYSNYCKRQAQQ
Sequence of UniProt P51790 (P51790 whole entry, looked up): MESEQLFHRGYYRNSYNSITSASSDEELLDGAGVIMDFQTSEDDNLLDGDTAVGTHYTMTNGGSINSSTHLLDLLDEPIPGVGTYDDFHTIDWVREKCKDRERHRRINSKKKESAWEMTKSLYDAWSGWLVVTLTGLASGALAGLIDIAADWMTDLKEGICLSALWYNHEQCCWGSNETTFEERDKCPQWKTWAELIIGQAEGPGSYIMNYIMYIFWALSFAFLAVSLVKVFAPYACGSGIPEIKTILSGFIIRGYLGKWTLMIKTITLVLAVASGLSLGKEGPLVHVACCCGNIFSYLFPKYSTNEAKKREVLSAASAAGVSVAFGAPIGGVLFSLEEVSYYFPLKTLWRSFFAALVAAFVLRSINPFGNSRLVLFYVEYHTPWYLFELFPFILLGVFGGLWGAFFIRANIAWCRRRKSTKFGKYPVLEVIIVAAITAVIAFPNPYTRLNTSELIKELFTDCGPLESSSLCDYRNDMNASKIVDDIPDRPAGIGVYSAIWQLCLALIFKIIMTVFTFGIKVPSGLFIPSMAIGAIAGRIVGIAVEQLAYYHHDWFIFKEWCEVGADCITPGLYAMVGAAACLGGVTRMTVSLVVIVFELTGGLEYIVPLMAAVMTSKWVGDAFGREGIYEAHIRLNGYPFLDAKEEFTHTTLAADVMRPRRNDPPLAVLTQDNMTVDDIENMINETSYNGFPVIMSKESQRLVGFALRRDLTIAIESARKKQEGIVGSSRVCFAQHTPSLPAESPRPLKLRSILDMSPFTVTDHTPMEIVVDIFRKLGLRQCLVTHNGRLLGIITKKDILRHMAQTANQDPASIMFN
Sequence of UniProt P00374 (P00374 whole entry, looked up): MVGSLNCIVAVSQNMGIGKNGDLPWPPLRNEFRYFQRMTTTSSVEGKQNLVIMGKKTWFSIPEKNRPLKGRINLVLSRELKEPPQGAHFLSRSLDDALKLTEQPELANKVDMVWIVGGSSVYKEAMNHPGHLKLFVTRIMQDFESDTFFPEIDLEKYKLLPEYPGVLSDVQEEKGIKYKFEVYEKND
Sequence of UniProt P24311 (P24311 whole entry, looked up): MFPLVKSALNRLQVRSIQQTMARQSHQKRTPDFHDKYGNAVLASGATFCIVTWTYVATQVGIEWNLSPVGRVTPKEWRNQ

| Target | log2 fold change |
| --- | --- |
| DHFR (UniProt P00374) | 0.042 |
| COG4 (UniProt Q9H9E3) | 0.05 |
| COASY isoform 2 (UniProt Q13057) | 0.079 |
| COG5 isoform 2 (UniProt Q9UP83) | 0.08 |
| COX7B (UniProt P24311) | -0.028 |
| CSNK1A1 (UniProt P48729) | 0.048 |
| DLG3 isoform 2 (UniProt Q92796) | 0.043 |
| CUX1 isoform 2 (UniProt Q13948) | 0.081 |
| DCTN1 isoform 4 (UniProt Q14203) | -0.027 |
| DDAH1 (UniProt O94760) | -0.022 |
| CSNK1G3 (UniProt Q9Y6M4) | 0.035 |
| CUX1 isoform 3 (UniProt P39880) | 0.029 |
| CINP isoform 3 (UniProt Q9BW66) | 0.014 |
| CNNM2 (UniProt Q9H8M5) | 0.091 |
| CNTN4 (UniProt Q8IWV2) | -0.076 |
| DNAJC24 (UniProt Q6P3W2) | -0.032 |
| DNAH10 (UniProt Q8IVF4) | -0.029 |

| Target | log2 fold change |
| --- | --- |
| COQ8A (UniProt Q8NI60) | 0.016 |
| CNOT4 isoform 9 (UniProt O95628) | 0.075 |
| CKS1B (UniProt P61024) | 0.025 |
| DDB2 (UniProt Q92466) | 0.075 |
| DIAPH1 (UniProt O60610) | -0.001 |
| COQ9 (UniProt O75208) | -0.101 |
| DPY19L3 (UniProt Q6ZPD9) | 0.051 |
| CSNK1D (UniProt P48730) | 0.058 |
| DENND1B (UniProt Q6P3S1) | 0.04 |
| DOCK10 (UniProt Q96BY6) | 0.007 |
| DEF6 (UniProt Q9H4E7) | 0.004 |
| CNIH4 (UniProt Q9P003) | 0.066 |
| CLCN3 (UniProt P51790) | -0.017 |
| DIAPH1 (UniProt H9KV28) | -0.001 |
| CUEDC2 (UniProt Q9H467) | 0 |
| CLASP2 (UniProt O75122) | 0.18 |

Compound: CN1CC[C@H](c2c(O)cc(O)c3c(=O)cc(-c4ccccc4Cl)oc23)[C@H](O)C1 [alvocidib]
Assay: as above
Outline: as §1

| Target | log2 fold change |
| --- | --- |
| DHFR (UniProt P00374) | 0.03 |
| COG4 (UniProt Q9H9E3) | 0.028 |
| COASY isoform 2 (UniProt Q13057) | 0.015 |
| DDX4 (UniProt Q9NQI0) | -0.234 |
| COG5 isoform 2 (UniProt Q9UP83) | 0.02 |
| COX7B (UniProt P24311) | 0.013 |
| CSNK1A1 (UniProt P48729) | 0.007 |
| DLG3 isoform 2 (UniProt Q92796) | -0.136 |
| CUX1 isoform 2 (UniProt Q13948) | -0.035 |
| DCTN1 isoform 4 (UniProt Q14203) | 0.3 |
| DDAH1 (UniProt O94760) | 0.015 |
| CSNK1G3 (UniProt Q9Y6M4) | 0.032 |
| CUX1 isoform 3 (UniProt P39880) | -0.03 |
| CINP isoform 3 (UniProt Q9BW66) | -0.056 |
| CNNM2 (UniProt Q9H8M5) | -0.049 |
| CNTN4 (UniProt Q8IWV2) | -0.148 |
| DNAJC24 (UniProt Q6P3W2) | 0.079 |

| Target | log2 fold change |
| --- | --- |
| DNAH10 (UniProt Q8IVF4) | -0.248 |
| COQ8A (UniProt Q8NI60) | 0.051 |
| CNOT4 isoform 9 (UniProt O95628) | -0.351 |
| CKS1B (UniProt P61024) | 0.117 |
| DDB2 (UniProt Q92466) | 0 |
| DIAPH1 (UniProt O60610) | 0.03 |
| COQ9 (UniProt O75208) | 0.002 |
| CSNK1D (UniProt P48730) | 0.244 |
| DENND1B (UniProt Q6P3S1) | 0.074 |
| DOCK10 (UniProt Q96BY6) | -0.354 |
| DEF6 (UniProt Q9H4E7) | -0.036 |
| CLCN3 (UniProt P51790) | -0.03 |
| DIAPH1 (UniProt H9KV28) | -0.039 |
| CUEDC2 (UniProt Q9H467) | 0.054 |
| DNAH5 (UniProt Q8TE73) | -0.189 |
| CLASP2 (UniProt O75122) | -0.139 |

Compound: CN1CCc2c(c3ccccc3n2Cc2ccc(C(=O)NO)cc2)C1 [Tubastatin A]
Assay: as above
Outline: as §1

| Target | log2 fold change |
| --- | --- |
| DHFR (UniProt P00374) | -0.111 |
| COG4 (UniProt Q9H9E3) | -0.131 |
| COASY isoform 2 (UniProt Q13057) | -0.124 |
| DDX4 (UniProt Q9NQI0) | -0.173 |
| COG5 isoform 2 (UniProt Q9UP83) | -0.051 |
| COX7B (UniProt P24311) | 0.02 |
| CSNK1A1 (UniProt P48729) | -0.105 |
| DLG3 isoform 2 (UniProt Q92796) | 0 |
| CUX1 isoform 2 (UniProt Q13948) | 0.016 |
| DCTN1 isoform 4 (UniProt Q14203) | -0.254 |
| DDAH1 (UniProt O94760) | 0.007 |
| CSNK1G3 (UniProt Q9Y6M4) | 0.064 |
| CUX1 isoform 3 (UniProt P39880) | 0.003 |
| CINP isoform 3 (UniProt Q9BW66) | -0.107 |
| CNNM2 (UniProt Q9H8M5) | -0.105 |
| CNTN4 (UniProt Q8IWV2) | 0.185 |
| DNAJC24 (UniProt Q6P3W2) | 0.001 |

| Target | log2 fold change |
| --- | --- |
| DNAH10 (UniProt Q8IVF4) | 0.056 |
| COQ8A (UniProt Q8NI60) | -0.06 |
| CNOT4 isoform 9 (UniProt O95628) | 0.04 |
| CKS1B (UniProt P61024) | -0.001 |
| DDB2 (UniProt Q92466) | 0.06 |
| DIAPH1 (UniProt O60610) | 0 |
| COQ9 (UniProt O75208) | -0.041 |
| CSNK1D (UniProt P48730) | -0.085 |
| DENND1B (UniProt Q6P3S1) | 0.152 |
| DOCK10 (UniProt Q96BY6) | -0.028 |
| DEF6 (UniProt Q9H4E7) | -0.154 |
| CNIH4 (UniProt Q9P003) | 0.1 |
| CLCN3 (UniProt P51790) | -0.012 |
| DIAPH1 (UniProt H9KV28) | 0.032 |
| CUEDC2 (UniProt Q9H467) | 0.036 |
| DNAH5 (UniProt Q8TE73) | 0.073 |
| CLASP2 (UniProt O75122) | -0.066 |
